Experimental data as given in PubChem BioAssay (NCATS).
Results filed as inconclusive are left out. The source made the active and inactive calls. Calls follow the shape of the dose curve; as a rule, active = well fitted inhibition curve with a large enough effect; inconclusive = small, poorly fitted or top-dose-only effect; inactive = flat fitted curve, though single readings scatter.

How the values were obtained:
Test in all cases: qHTS profiling for inhibitors of Plasmodium falciparum proliferation (AID 504749); also: nearly all actives have a fitted effect of over 60% in size
Conditions in all cases: P. falciparum in erythrocytes, SYBR Green DNA, 72 h; series mostly up to 28.7 µM
AA1029 = system: AA1029
Procedure, shortened: (§1)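 Quantitative HTS: compounds pinned into medium, infected erythrocytes added (0.3% parasitemia, 2.5% hematocrit), 72 h culture at 37 C under 5% CO2. Saponin/Triton lysis with SYBR Green I, overnight RT, then fluorescence read.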

ATS95 = system: ATS95
Procedure, shortened: as §1

C2A = system: C2A
Procedure, shortened: as §1

CP211 = system: CP211
Procedure, shortened: as §1

CP238 = system: CP238
Procedure, shortened: as §1

CP252 = system: CP252
Procedure, shortened: as §1

CP256 = system: CP256
Procedure, shortened: as §1

CP262 = system: CP262
Procedure, shortened: as §1

CP266 = system: CP266
Procedure, shortened: as §1

CP268 = system: CP268
Procedure, shortened: as §1

CP269 = system: CP269
Procedure, shortened: as §1

CP305 = system: CP305
Procedure, shortened: as §1

CP315 = system: CP315
Procedure, shortened: as §1

CP325 = system: CP325
Procedure, shortened: as §1

CP329 = system: CP329
Procedure, shortened: as §1

DIV17 = system: DIV17
Procedure, shortened: as §1

DIV30 = system: DIV30
Procedure, shortened: as §1

FAB9 = system: FAB9
Procedure, shortened: as §1

ICS = system: ICS
Procedure, shortened: as §1

PC26 = system: PC26
Procedure, shortened: as §1

Measured: Potency
Potency is read from the fitted curve at half-maximal effect.

C=C1CC[C@H](O)C/C1=C/C=C1\CCC[C@]2(C)[C@@H]([C@H](C)CCCC(C)C)CC[C@@H]12
inactive: AA1029 | ATS95 | C2A | CP211 | CP238 | CP252 | CP256 | CP262 | CP266 | CP268 | CP269 | CP305 | CP315 | CP325 | CP329 | DIV17 | DIV30 | FAB9 | PC26
active: ICS 10 µM

Cc1c(C(=O)O)c(O)cc2c1C(=O)c1c(O)c([C@H]3O[C@H](CO)[C@@H](O)[C@H](O)[C@H]3O)c(O)c(O)c1C2=O
inactive: AA1029 | ATS95 | C2A | CP211 | CP238 | CP252 | CP256 | CP262 | CP266 | CP268 | CP269 | CP305 | CP315 | CP325 | CP329 | DIV17 | DIV30 | FAB9 | ICS | PC26
